From PubChem BioAssay
SARS PLP yeast = blocks SARS-CoV papain-like protease in a yeast assay; Potency, µM (top dose mostly 32.9 µM), inactives show top-dose activity, positive = growth rescue, usual class: activators; AID 485353; 330,000 compounds, 0.19% hits; S. cerevisiae expressing SARS-CoV PLpro, growth rescue; calls by dose curve; note: potency is the fitted concentration of half-maximal effect; 0% is about no effect; nearly all actives have a fitted effect of over 55% in size
AMA1-RON2 inh = AMA1-RON2 (P. falciparum) interaction inhibition; AlphaScreen AMA1-biotinylated RON2 peptide binding; Potency, µM (top dose mostly 58.2 µM), for the others: top-dose activity change, negative = inhibition, hits mostly inhibitors; 360,000 compounds, 0.2% hits;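 note: potency is the fitted concentration of half-maximal effect; 0% = vehicle wells and -100% = peptide control; nearly all actives have a fitted effect of over 45% in size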
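AMA1 (3D7) with his tag at 25 nM final met compounds first, then biotinylated RON2 peptide at 25 nM; detection used donor plus acceptor beads, 10 µg/mL apiece, read by AlphaScreen after 30 min at room temperature.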
AmpC detergent = AmpC beta-lactamase inhibition with detergent present; P00811; AmpC hydrolysis of nitrocefin, absorbance 480 nm, 0.01% Triton; Potency, µM (top dose mostly 114 µM), for inactives: at the highest dose activity change, negative = inhibition, most hits filed as inhibitors; 370,000 compounds, 0.041% hits;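 note: potency is the fitted concentration of half-maximal effect; 0% = no-compound wells and -100% = no-enzyme wells; nearly all actives have a fitted effect of over 25% in size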
Target sequence (P00811 whole entry, looked up): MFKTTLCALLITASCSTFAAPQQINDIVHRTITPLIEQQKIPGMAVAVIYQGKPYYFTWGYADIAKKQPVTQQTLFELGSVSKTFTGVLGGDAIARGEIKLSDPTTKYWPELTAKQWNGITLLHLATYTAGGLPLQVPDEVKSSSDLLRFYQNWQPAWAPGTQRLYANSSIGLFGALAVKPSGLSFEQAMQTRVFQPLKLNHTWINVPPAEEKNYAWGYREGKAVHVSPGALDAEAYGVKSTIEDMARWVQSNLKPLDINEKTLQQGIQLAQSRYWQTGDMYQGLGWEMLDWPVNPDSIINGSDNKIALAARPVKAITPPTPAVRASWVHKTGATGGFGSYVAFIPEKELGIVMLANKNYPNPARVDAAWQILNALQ
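20 mM phosphate pH 7.0 + 0.01% (detergent screen) or 0.0001% Triton X-100; 5.3 nM AmpC reagent; cpd preinc 15 min RT; nitrocefin (800 uM stock) to start; A480 q20 s × 4 min; Activity was normalised to no-enzyme and no-compound control wells.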
Shiga toxin inh = blocks Shiga toxin action in Vero cells | 290,000 compounds, 9.2% hits | Vero cells, Shiga toxin protein synthesis inhibition reporter | AID 2315 | inhibition, % at 38.7 µM; in the data active = inhibition mostly above about 28%, no sharp cut-off; inactive = mostly below about 43%; note: 0% is about no effect
CHX counter = counter-screen hit for Shiga toxin inhibitors, cycloheximide | cell reporter, cycloheximide protein synthesis inhibition counterscreen | max response, % | 300,000 compounds, 12% hits; in the data active = max response mostly above about 13%, no sharp cut-off; inactive = mostly below about 14%; note: read at 38.3 µM for the half of the compounds with a filed dose; 0% is about no effect
AmpC inh no detg = inhibitors of E. coli AmpC beta-lactamase without detergent; P00811; AmpC nitrocefin hydrolysis, absorbance 480 nm, 0.0001% Triton; Potency, µM (top dose mostly 57.1 µM), inactives show at the top dose activity change, negative = inhibition, most hits filed as inhibitors; 330,000 compounds, 0.52% hits;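 note: potency is the fitted concentration of half-maximal effect; plate controls were no compound for no effect and no enzyme for full effect; nearly all actives have a fitted effect of over 20% in size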
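AmpC (5.3 nM in the dispensed reagent) in 20 mM phosphate pH 7.0 with 0.01% (detergent screen) or 0.0001% Triton X-100 was preincubated with compounds for 15 min at room temperature. Nitrocefin was then added from an 800 uM solution, and hydrolysis was followed at 480 nm.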
An asterisk follows results filed as active; [ ] = remark or other dose. Only a selection was taken, and hits are over-represented in it overall. Unless noted, calls come from the whole dose curve; as a rule, active = well fitted curve in the direction sought with a large enough effect; inconclusive = small, poorly fitted or top-dose-only effect, or another doubt; inactive = no such curve, though single readings can be large; an effect the other way counts as inactive or inconclusive.

What do the screens show for `CCOc1ccccc1NC(=O)CSc1nc2c(sc3ccccc32)c(=O)n1CCCC(=O)NC1CCCC1`?
AmpC detergent: -6%

What do the screens show for `Cc1ccc(OCCCCn2cnc3ccccc32)cc1`?
SARS PLP yeast: 1%; AMA1-RON2 inh: 11%; AmpC detergent: -8%; Shiga toxin inh: 88*; CHX counter: 40*; AmpC inh no detg: 14%

How did S=C(NCc1ccco1)Nc1ccc(N2CCOCC2)cc1 do in these assays?
SARS PLP yeast: -5%; AMA1-RON2 inh: 26%; AmpC detergent: -10%; Shiga toxin inh: 17; CHX counter: 20*; AmpC inh no detg: -13%

How did Cn1c(=O)[nH]c2nnc(-c3ccc(Cl)c(Cl)c3)nc2c1=O do in these assays?
SARS PLP yeast: 1%; AMA1-RON2 inh: -2%; AmpC detergent: -5%; Shiga toxin inh: 50*; CHX counter: 25*; AmpC inh no detg: inconclusive

How did N#CCCN1CCN(S(=O)(=O)c2ccc(C3CCCCC3)cc2)CC1 do in these assays?
SARS PLP yeast: 1%; AMA1-RON2 inh: -10%; AmpC detergent: 4%; AmpC inh no detg: 140%

What do the screens show for `C/C(CCc1ccc2c(c1)OCO2)=N\NC(=O)c1ccccc1Cl`?
SARS PLP yeast: 2%; AMA1-RON2 inh: 7%; AmpC detergent: -6%; Shiga toxin inh: 13; CHX counter: 24*; AmpC inh no detg: -21%

Results for O=C(Nc1cccc(-c2cn3cccnc3n2)c1)c1cc(Br)ccc1Cl ?
AmpC detergent: -5%

What do the screens show for `CSc1c2c([nH]c(=O)c1C#N)-c1ccccc1CC2`?
AMA1-RON2 inh: 4%

What do the screens show for `Cc1csc(N/N=C/c2ccccc2F)n1`?
AMA1-RON2 inh: 62%; AmpC detergent: -15%; Shiga toxin inh: 56*; CHX counter: 38*; AmpC inh no detg: -31%

How did Cc1ccc(NC(=O)N2CCCC(c3ccccc3)C2)cc1 (centres undefined) do in these assays?
SARS PLP yeast: 0%; AMA1-RON2 inh: 9%; AmpC detergent: -1%; Shiga toxin inh: 26; CHX counter: 22*; AmpC inh no detg: -32%

What do the screens show for `COc1ccc2[nH]c(=O)c(CN(Cc3ccccc3OC)Cc3nnnn3CC3CCCO3)cc2c1` (centres undefined)?
SARS PLP yeast: 3%; AMA1-RON2 inh: 3%; AmpC detergent: inconclusive; Shiga toxin inh: -31; CHX counter: -3; AmpC inh no detg: 74%

Results for O=S(=O)(Nc1cccc(-c2nc3cccnc3s2)c1)c1cccs1 ?
SARS PLP yeast: 0%; AMA1-RON2 inh: 4%; AmpC detergent: 1%; Shiga toxin inh: 50*; CHX counter: 18*; AmpC inh no detg: -44%

Results for CC(=O)Oc1ccc2cc(-c3ccccc3)c(=O)oc2c1 ?
SARS PLP yeast: -1%; AMA1-RON2 inh: -2%; AmpC detergent: -5%; Shiga toxin inh: 53*; CHX counter: 34*; AmpC inh no detg: -9%

What do the screens show for `CCCCCn1nc(C)c(/C=N\NC(=O)c2cc(C)oc2C)c1C`?
SARS PLP yeast: -10%; AMA1-RON2 inh: 0%; AmpC detergent: 0%; Shiga toxin inh: 44*; CHX counter: 18*; AmpC inh no detg: -5%

How did Fc1ccc(N/N=C/c2ccncc2)c(F)c1 do in these assays?
SARS PLP yeast: -43%; AMA1-RON2 inh: 3%; AmpC detergent: -11%; Shiga toxin inh: 50*; CHX counter: 40*; AmpC inh no detg: -2%

What do the screens show for `CCOc1ccc2nc(NC(=O)CSc3cn[nH]n3)sc2c1`?
SARS PLP yeast: -2%; AMA1-RON2 inh: 108%; AmpC detergent: inconclusive; Shiga toxin inh: 149*; CHX counter: 34*; AmpC inh no detg: -37%

What do the screens show for `COc1ccc(OCCOC(=O)c2cccc(-n3cnnn3)c2)cc1`?
SARS PLP yeast: 4%; AMA1-RON2 inh: -2%; AmpC detergent: 2%; Shiga toxin inh: 14; CHX counter: 14*; AmpC inh no detg: -36%

Results for O=C(CSc1nncs1)NC(=O)NC1CCCC1 ?
SARS PLP yeast: -5%; AMA1-RON2 inh: 13%; AmpC detergent: 5%; Shiga toxin inh: 17; CHX counter: -4; AmpC inh no detg: -28%

How did COc1ccc(CCN(C)C(=O)c2ccc(S(=O)(=O)NCc3ccco3)cc2)cc1OC do in these assays?
SARS PLP yeast: 7%; AMA1-RON2 inh: 12%[11.6 µM]; AmpC detergent: 5%; Shiga toxin inh: 81*; CHX counter: 55*; AmpC inh no detg: 10%

Results for C=CCNc1sc(C(=O)c2ccc(C)cc2)c(N)c1C#N ?
SARS PLP yeast: 6%; AMA1-RON2 inh: -4%; AmpC detergent: -10%; Shiga toxin inh: -10; CHX counter: -6; AmpC inh no detg: -32%

How did CCCC(=O)Nc1ccc(NCc2ccc(C)s2)cc1 do in these assays?
SARS PLP yeast: -3%; AMA1-RON2 inh: 0%; AmpC detergent: -7%; Shiga toxin inh: 29; CHX counter: active; AmpC inh no detg: 52%

Results for COc1ccc2c(c1)c(/C=C/c1cc[n+](C)cc1)cn2C ?
SARS PLP yeast: 1%; AMA1-RON2 inh: 13%; AmpC detergent: -10%; Shiga toxin inh: -7; CHX counter: -3; AmpC inh no detg: -1%

How did Cc1nc(NC(=O)c2ccco2)sc1C(=O)Nc1ccc(Br)cc1 do in these assays?
SARS PLP yeast: -13%; AMA1-RON2 inh: 4%; AmpC detergent: -13%; Shiga toxin inh: 19; CHX counter: -1; AmpC inh no detg: -36%

Results for C#Cc1cccc(NC(=O)c2ccc(Cl)cc2Cl)c1 ?
SARS PLP yeast: -2%; AMA1-RON2 inh: 1%; AmpC detergent: 6%; Shiga toxin inh: 70*; CHX counter: 20*; AmpC inh no detg: -43%

What do the screens show for `COc1ccc(OC)c(/C=N/NC(=O)CNC(=O)c2ccc(S(=O)(=O)N3CCCC3)cc2)c1`?
SARS PLP yeast: 0%; AMA1-RON2 inh: -8%; AmpC detergent: -15%; Shiga toxin inh: -8; CHX counter: -2; AmpC inh no detg: -19%

How did Cc1ccc(C(=O)Cn2nnc(-c3ccccc3)n2)cc1 do in these assays?
SARS PLP yeast: 0%; AMA1-RON2 inh: -16%; AmpC detergent: -2%; Shiga toxin inh: 82*; CHX counter: 21; AmpC inh no detg: -35%

What do the screens show for `NS(=O)(=O)c1ccc(O)c(NC(=O)c2ccc([N+](=O)[O-])cc2)c1`?
SARS PLP yeast: 0%; AMA1-RON2 inh: 14%; AmpC detergent: 4%; Shiga toxin inh: 68; CHX counter: 22*; AmpC inh no detg: -17%

What do the screens show for `COCCCN=C1NN=C(c2cc(C)n(-c3ccccc3F)c2C)CS1`?
SARS PLP yeast: -4%; AMA1-RON2 inh: 59%; AmpC detergent: -9%; Shiga toxin inh: 50; CHX counter: 19; AmpC inh no detg: 70%

What do the screens show for `CSc1ccccc1OCc1cc(C(=O)N2CCSCC2)no1`?
SARS PLP yeast: 17%; AMA1-RON2 inh: -4%; AmpC detergent: -4%; Shiga toxin inh: 99*; CHX counter: 61*; AmpC inh no detg: -11%
